# SF1 inhibitor: inhibitors of human SF-1, primary screen, cell-based, CHO-K1, Gal4-SF-1 LBD, luciferase luminescence. AID 525, 2006. inhibition, % at 10 µM. Steroidogenic factor 1 (Homo sapiens), Q13285. CHO-K1 Gal4-SF-1 LBD luciferase reporter. actives 0.55% (n = 65,000);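 active = inhibition above the mean inhibition of all tested compounds plus 3 SD, cut at about 48% in these data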;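 also: 0% = SF-1 transfected cells with DMSO and 100% = mock-transfected cells lacking SF-1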
# Target sequence (Q13285 whole entry, looked up, the tested form may be a part): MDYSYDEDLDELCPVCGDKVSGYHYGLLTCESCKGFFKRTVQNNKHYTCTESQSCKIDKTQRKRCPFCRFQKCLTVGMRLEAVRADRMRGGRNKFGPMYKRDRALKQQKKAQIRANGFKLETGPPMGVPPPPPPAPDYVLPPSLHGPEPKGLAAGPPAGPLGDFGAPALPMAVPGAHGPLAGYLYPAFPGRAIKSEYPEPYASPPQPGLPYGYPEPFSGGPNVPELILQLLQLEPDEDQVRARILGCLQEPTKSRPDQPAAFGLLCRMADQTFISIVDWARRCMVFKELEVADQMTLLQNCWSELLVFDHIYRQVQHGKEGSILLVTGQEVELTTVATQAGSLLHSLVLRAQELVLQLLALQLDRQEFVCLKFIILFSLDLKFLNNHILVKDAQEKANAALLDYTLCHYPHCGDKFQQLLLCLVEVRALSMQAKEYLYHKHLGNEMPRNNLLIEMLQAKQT
# * = called active by the depositor. The entries come from a sample that favours hits as a whole.
SMILES,SF1 inhibitor
NC(=O)c1ccsc1NC(=O)COc1ccccc1,-67.6
C(=N\n1cnnc1SCc1ccccc1)/c1ccco1,9.6
c1cnc2c(SCc3ccc(-c4nnco4)cc3)cccc2c1,-62.5
O=C(Nc1nsc(-c2ccccc2)n1)c1cccs1,-77.0
COc1cc2c(cc1NC(=O)CSCC(=O)O)oc1ccccc12,3.6
COC(=O)c1ccccc1NC(=O)Nc1cc(C)cc(C)n1,-8.0
Clc1ccc(OCc2nc(-c3ccncc3)no2)c(Cl)c1,-85.7
O=S(=O)(NCCSc1nnnn1-c1ccccc1)c1cccs1,-54.1
CCOC(=O)c1nc2nc(C)c(Cl)c(=O)n2[nH]1,7.4
Fc1ccc(-c2nnc(-c3ccc(Cl)cc3Cl)o2)cc1,23.7
O=c1cc(N2CCN(c3cccc(Cl)c3)CC2)[nH]c(=O)n1C1CCCCC1,80.4*
O=C(O)c1cccc(COc2ccccc2Cl)c1,93.6*
CCC(C(=O)N1CCc2ccccc2C1)n1nc(C)n2c(cc3occc32)c1=O (centres undefined),18.5
CC1CCCN(c2ccc(C(=O)NCC3CCCO3)cn2)C1 (centres undefined),-57.5
CCCCCOC(=O)c1[nH]c2c(c1C)C(=O)CC(c1ccco1)C2 (centres undefined),57.4*
COc1ccc(-c2cc(C(F)(F)F)nc(SCC(=O)Nc3cc(C)on3)n2)cc1OC,22.8
C=C(C)CSc1nnc([C@H](CCSC)NC(=O)OC(C)(C)C)o1,-7.6
CC(=O)/C=C(\C)Nc1ccc(-c2cnc(-c3ccccc3)o2)cc1,-56.7
CCOC(=O)c1nnn(-c2nonc2N)c1COc1ccccc1,6.1
CCN(CC)S(=O)(=O)c1ccc(C(=O)NCc2n[nH]c(=S)n2Cc2ccccc2)cc1,3.7
COc1ccccc1N(Cc1cc2cccc(C)c2[nH]c1=O)C(=O)C(C)C,2.2
COc1cccc(NC(=O)CSc2ccc3nnc(-c4ccncc4)n3n2)c1,12.7
O=C(c1ccc(Cl)cc1)N1CCCCC(Sc2nnc(-c3ccc4c(c3)OCO4)o2)C1=O (centres undefined),89.2*
Cc1ccc(S(=O)(=O)Nc2nc(C)cc(NCCN)n2)cc1,-7.9
O=C(O)Cc1ccc2[nH]c3ccc(CC(=O)O)cc3c2c1,7.4
SMILES,SF1 inhibitor
COc1ccccc1CC(=O)N1CCN(c2cccc(C(F)(F)F)c2)CC1,48.5*
O=C(Oc1ccc2c(c1)OCO2)c1cc2c(s1)CCC2,8.2
Cc1cccc(-n2ncc3c(N(C)Cc4ccccc4)ncnc32)c1,-64.4
Cc1c(C(=O)NCc2ccco2)sc2nc(-c3ccccc3)cn12,-52.0
COc1ccc(CCNc2nc(C)nc3c2oc2ccccc23)cc1OC,57.9*
COC(=O)c1ccc(CSc2nc(C)nc3sc(C)c(C)c23)o1,16.0
CN(C)S(=O)(=O)c1ccc(C(=O)Nc2ccc(CN3CCCC3)cc2)cc1,11.1
COc1cccc(C(=O)N2CCN(Cc3cccc(F)c3)CC2)c1,1.5
O=C(CNS(=O)(=O)c1ccc(Br)s1)Nc1ccc2c(c1)OCCO2,-27.3
CCC1CCCCN1CCCNC(=O)CNC(=O)Cn1ccc2ccccc2c1=O (centres undefined),4.7
Cc1ccccc1-n1c(=O)cc(N2CCCCCC2)[nH]c1=O,-6.6
COCCn1c(C)cc(C(=O)COC(=O)C23CC4CC(CC(O)(C4)C2)C3)c1C,-77.2
Nc1ccc2oc(CCc3ccccc3)nc2c1,-79.4
COc1ccccc1-c1nc2n(n1)C(c1cccs1)C(C(=O)Nc1cccnc1)=C(C)N2 (centres undefined),-2.2
CN(C)c1nc(Oc2ccc(N)cc2)nc(N(C)C)n1,-19.0
CC(C)c1ccc2oc(-c3cc(N)ccc3O)nc2c1,59.8*
Brc1ccc(-c2nc(-c3cccnc3)no2)o1,-66.4
CCCCN(CCCC)S(=O)(=O)c1ccc(C(=O)Nc2nnc(CSC)o2)cc1,55.2*
CCOC(=O)N1CCN(C(=O)CN(C)S(=O)(=O)c2ccc(OC)c(OC)c2)CC1,-0.2
O=C(CCn1nc(-c2ccccc2)c2ccccc2c1=O)NCC1CCCO1 (centres undefined),-1.3
c1csc(CSc2nc3ccccc3s2)c1,-52.2
COc1cccc(NC(=O)c2nc3ncccn3n2)c1,-10.0
c1ccc2nc(-c3nc4ccccc4[nH]3)ccc2c1,67.2*
Cc1cccc(OCC(O)CN2CCN(C3CCCCC3)CC2)c1 (centres undefined),-36.2
O=c1c2cnn(-c3ccc(F)cc3)c2ncn1Cc1ccccn1,-8.7
SMILES,SF1 inhibitor
Cc1cc(C)n2nnnc2c1C#N,-5.1
O=C(O)CCCCNS(=O)(=O)c1ccc(Cl)c(C(F)(F)F)c1,-6.2
COc1ccccc1N(CC(=O)NC1CCCC1)C(=O)c1csnn1,-6.6
O=c1c2ccccc2nc2sc3ccccc3n12,-56.8
CC(C)CNC(=O)CN(C1CCCCC1)S(=O)(=O)c1ccccc1,15.0
Cc1ccc(SCc2cc(=O)n3[nH]cnc3n2)cc1,3.2
Cc1ccc(-c2cn3nc(C)c(C)nc3n2)cc1,79.1*
CCOC(=O)c1[nH]c(C)c(C(=O)Nc2ccccc2F)c1C,-82.6
CCOCCCNC(=O)CCS(=O)(=O)Cc1ccc(C)cc1,17.7
CCn1c(CNC(=O)c2ccc3c(c2)OCO3)nnc1SCC(=O)Nc1cc(C)ccc1OC,3.9
O=C(Cn1ccsc1=NC(=O)c1ccco1)c1ccccc1,4.9
Cc1cc(C)n(-c2nc(NC(C)(C)C)nc(NC(C)(C)C)n2)n1,52.7*
CC1CCCN(c2ncnc3c2cnn3-c2ccccc2)C1 (centres undefined),48.2*
O=C(/C=C/Nc1ccc(F)c(Cl)c1)c1ccco1,-55.3
Cc1nn(-c2ccccc2)c2sc(C(=O)OC3CCOC3=O)cc12 (centres undefined),15.8
COC(=O)c1cn(C(C)C(=O)NCc2ccco2)c2ccccc12 (centres undefined),13.0
O=c1[nH]c2ccccc2nc1-c1cccs1,-54.2
COc1cc(C)nc(Oc2ccc(=O)[nH]n2)n1,-4.9
Cc1cc(C)n(-c2nc3c(c(=O)[nH]c(=O)n3C)n2CC(C)C)n1,-29.3
COc1ccc(CCNc2ncnc3c2oc2ccccc23)cc1OC,72.5*
CN(C(=O)c1cccc(N2C(=O)C3CC=CCC3C2=O)c1)C1CCCCC1 (centres undefined),-5.9
C/[N+]([O-])=C1\Cc2ccccc2C1=O,-12.7
CCOC(=O)c1cnc(-n2nc(C)cc2C)nc1NC1CCCCC1,86.9*
O=C(NCCN1CCOCC1)C1CCC(=O)N1C1CCCCC1 (centres undefined),11.0
O=S(=O)(NCc1ccncc1)c1ccc(Br)s1,82.9*
SMILES,SF1 inhibitor
CC(=O)c1ccc(Nc2ncnc3c2oc2ccccc23)cc1,-89.0
O=C(Nc1ccc2c(c1)OCO2)c1c(Cl)nc2sccn12,-66.1
CCOC(=O)C1CCN(C(=O)CN(c2cccc(OC)c2)S(=O)(=O)c2ccccc2)CC1,-1.0
COC(=O)Nc1ccc(OCc2ccccc2)cc1,-71.6
O=S(=O)(N1CCCCCC1)N1CCN(S(=O)(=O)N2CCOCC2)CC1,-3.1
Cc1nnc(SCC(=O)N2c3ccccc3CC2C)s1 (centres undefined),6.4
CS(=O)(=O)c1nc(-c2cccs2)cc(C(F)(F)F)n1,70.3*
Cc1ccc(-c2nc(-c3ccccn3)no2)cc1,92.2*
COc1ccc(NC(=O)C2CCN(c3nc(C)nc4c3CCC4)CC2)cc1,-11.0
Cc1onc(-c2ccccc2)c1C(=O)Nc1c(C)n(C)n(-c2ccccc2)c1=O,-5.1
c1ccc(-c2cn3c4c(sc3n2)CCCC4)cc1,73.0*
Cn1cnnc1SCc1ccc(C#N)cc1Cl,14.5
CCCCSC1=C(C#N)C(c2ccccc2C)C(C(=O)OCC)C(=O)N1 (centres undefined),0.9

# Bioassay records: PubChem BioAssay, The Scripps Research Institute Molecular Screening Center
